In the supplement of paper PMC8728848:
About 410 targets per protein were measured; listed, in parts, are those with the strongest signals and a random draw of the rest.

Experiments:
Test in all cases: glycan array binding signal (z-score within array); higher = stronger binding
Details in all cases: glycan notation: IUPAC condensed, linker removed
Gal3S6S(b1-4)GlcNAc = target: Gal3S6S(b1-4)GlcNAc
In short: (§1)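 Glycan array binding is given as a within-array Z-score, which can be read as non-binding when negative. The arrays, 3228 of them, came from the Consortium for Functional Glycomics database and were retained only where the protein sequence was available. Z-scores were averaged across arrays of the same protein sequence at different concentrations or buffers and across linkers.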

Gal4S6S(b1-4)GlcNAc = target: Gal4S6S(b1-4)GlcNAc
In short: as §1

GalNAc(b1-4)GlcNAc6S = target: GalNAc(b1-4)GlcNAc6S
In short: as §1

GalNAc3S(b1-4)GlcNAc = target: GalNAc3S(b1-4)GlcNAc
In short: as §1

Glc(b1-4)Glc = target: Glc(b1-4)Glc
In short: as §1

GlcA(b1-6)Gal = target: GlcA(b1-6)Gal
In short: as §1

[1] = target: GlcNAc(a1-4)Gal(b1-4)GlcNAc(b1-3)Gal(b1-4)GlcNAc
In short: as §1

[2] = target: GlcNAc(b1-2)Gal(b1-3)GalNAc
In short: as §1

[3] = target: GlcNAc(b1-2)[GlcNAc(b1-4)]Man(a1-3)[GlcNAc(b1-4)][GlcNAc(b1-2)[GlcNAc(b1-6)]Man(a1-6)]Man(b1-4)GlcNAc(b1-4)[Fuc(a1-6)]GlcNAc
In short: as §1

[4] = target: GlcNAc(b1-3)Gal(b1-4)GlcNAc(b1-3)Gal(b1-4)GlcNAc(b1-3)Gal(b1-4)GlcNAc(b1-3)Gal(b1-4)GlcNAc(b1-2)[GlcNAc(b1-3)Gal(b1-4)GlcNAc(b1-3)Gal(b1-4)GlcNAc(b1-3)Gal(b1-4)GlcNAc(b1-3)Gal(b1-4)GlcNAc(b1-6)]Man(a1-6)[GlcNAc(b1-3)Gal(b1-4)GlcNAc(b1-3)Gal(b1-4)GlcNAc(b1-3)Gal(b1-4)GlcNAc(b1-3)Gal(b1-4)GlcNAc(b1-2)Man(a1-3)]Man(b1-4)GlcNAc(b1-4)[Fuc(a1-6)]GlcNAc
In short: as §1

[5] = target: GlcNAc(b1-3)Gal(b1-4)GlcNAc(b1-3)GalNAc
In short: as §1

[6] = target: GlcNAc(b1-3)Gal(b1-4)GlcNAc(b1-6)[Gal(b1-3)]GalNAc
In short: as §1

[7] = target: GlcNAc6S(b1-3)Gal(b1-4)GlcNAc
In short: as §1

[8] = target: Man(a1-2)Man(a1-2)Man(a1-6)[Man(a1-3)]Man
In short: as §1

Man(a1-2)Man(a1-3)Man = target: Man(a1-2)Man(a1-3)Man
In short: as §1

[9] = target: Man(a1-2)Man(a1-3)[Man(a1-2)Man(a1-6)]Man(a1-6)[Man(a1-2)Man(a1-2)Man(a1-3)]Man
In short: as §1

[10] = target: Neu5Ac(a2-3)Gal(b1-3)GlcNAc(b1-3)Gal(b1-3)GlcNAc
In short: as §1

[11] = target: Neu5Ac(a2-3)Gal(b1-3)[Fuc(a1-4)]GlcNAc
In short: as §1

[12] = target: Neu5Ac(a2-3)Gal(b1-3)[Neu5Ac(a2-6)]GalNAc
In short: as §1

[13] = target: Neu5Ac(a2-3)Gal(b1-4)GlcNAc(b1-6)[Gal(b1-3)]GalNAc
In short: as §1

[14] = target: Neu5Ac(a2-3)Gal(b1-4)[Fuc(a1-3)]GlcNAc(b1-3)Gal(b1-4)GlcNAc
In short: as §1

[15] = target: Neu5Ac(a2-6)Gal(b1-4)GlcNAc(b1-2)Man(a1-3)Man(b1-4)GlcNAc(b1-4)GlcNAc
In short: as §1

[16] = target: Neu5Ac(a2-6)Gal(b1-4)GlcNAc(b1-2)Man(a1-3)[Gal(b1-4)GlcNAc(b1-2)Man(a1-6)]Man(b1-4)GlcNAc(b1-4)GlcNAc
In short: as §1

[17] = target: Neu5Ac(a2-6)Gal(b1-4)GlcNAc(b1-2)Man(a1-3)[Neu5Ac(a2-3)Gal(b1-4)GlcNAc(b1-2)Man(a1-6)]Man(b1-4)GlcNAc(b1-4)GlcNAc
In short: as §1

[18] = target: Neu5Ac(a2-6)Gal(b1-4)GlcNAc(b1-3)Gal(b1-3)GlcNAc
In short: as §1

[19] = target: Neu5Ac(a2-6)Gal(b1-4)GlcNAc(b1-6)[Gal(b1-3)]GalNAc
In short: as §1

[20] = target: Neu5Ac(a2-8)Neu5Ac(a2-8)Neu5Ac
In short: as §1

[21] = target: Neu5Ac(a2-8)Neu5Gc(a2-3)Gal(b1-4)GlcNAc
In short: as §1

[22] = target: Neu5Ac9Ac(a2-3)Gal(b1-4)GlcNAc
In short: as §1

B1: PX9937J-pdi-523-26-523 (Parabacteroides distasonis) (protein)
chain: EPVSSISDANYWKSPDLFKAFNIGLHGLLRSQSSYNIFVLGEPRSDIYGDQPFGGEATQGVERFSYNTINAEFTGISNFANFYTTLNQINLMIRRTNETDLLGEAEKNYYLGQAYGLRAYIYFHLLRSWGDVIITTEPTLGSELDISHLDKAASPASEVMDLIKKDIDASEKAFGGDYSYKQGKCYWSKPATLMLKGEVYLWSGRQMGGGTGDYTVAKTALQDLQQNGNLKLQEKFTDVFSFNNKENSEMIFALHSGKEDDFMMWRDYNWRNNMVPQREYMAGYCDETGTPFLEIPGYNLQGLMRYQVKKDHYLKSFREGDTRLKGTLKAVYKKHEDGTLEYIAPIQYKFQGTTLEGSNERSWYDDYPIYRYADALLLLAEAKALLGEDPSTEINAVRERAYGSEYFNAHKNEVAYPNDKGSFYNDNPFEAGDENVMEAILKERLREFFFEGKRWYDLRRFGKDYVLKYTTAQESRLLWPINEGALTNNPALKQTPGY
- glycan array binding signal (z-score) (Gal3S6S(b1-4)GlcNAc): 0.142
- glycan array binding signal (z-score) (Gal4S6S(b1-4)GlcNAc): -0.181
- glycan array binding signal (z-score) (GalNAc(b1-4)GlcNAc6S): 4.57
- glycan array binding signal (z-score) (GalNAc3S(b1-4)GlcNAc): 0.755
- glycan array binding signal (z-score) (Glc(b1-4)Glc): -0.296
- glycan array binding signal (z-score) (GlcA(b1-6)Gal): -0.638
- glycan array binding signal (z-score) [1]: -0.296
- glycan array binding signal (z-score) [2]: -0.438
- glycan array binding signal (z-score) [3]: -0.488
- glycan array binding signal (z-score) [4]: 4.67
- glycan array binding signal (z-score) [5]: -0.404
- glycan array binding signal (z-score) [6]: -0.195
- glycan array binding signal (z-score) [7]: 0.294
- glycan array binding signal (z-score) [8]: -0.284
- glycan array binding signal (z-score) (Man(a1-2)Man(a1-3)Man): -0.138
- glycan array binding signal (z-score) [9]: -0.317
- glycan array binding signal (z-score) [10]: -1
- glycan array binding signal (z-score) [11]: 0.062
- glycan array binding signal (z-score) [12]: 0.071
- glycan array binding signal (z-score) [13]: -0.1
- glycan array binding signal (z-score) [14]: 3.41
- glycan array binding signal (z-score) [15]: -0.373
- glycan array binding signal (z-score) [16]: 4.14
- glycan array binding signal (z-score) [17]: -0.327
- glycan array binding signal (z-score) [18]: -0.303
- glycan array binding signal (z-score) [19]: 0.505
- glycan array binding signal (z-score) [20]: -0.094
- glycan array binding signal (z-score) [21]: 9.17
- glycan array binding signal (z-score) [22]: -0.44
